Compounds with a hit are over-represented: about 3.6% of the library has one in this group of screens.
SKOV3 invasion – Primary qHTS assay for Inhibitors of ovarian cancer metastasis using an organotypic tumor microenvironment (TME) model; Potency, µM (doses to about 45.8 µM), for inactives: top-dose activity change, negative = inhibition, usual class: inhibitors; AID 1963576, 2024; 46,000 tested, 0.1% active; SKOV3ip1-GFP adhesion/invasion on 3D omental model, fluorescence;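 also: potency is read from the fitted curve at half-maximal effect; plate controls were DMSO wells for no effect and tomatine positive control wells for full effect; nearly all actives have a fitted effect of over 65% in size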
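Adhesion/invasion was scored as fixed GFP-labeled SKOV3ip1 cell counts (488/509 nm), normalized to DMSO and tomatine controls. Cancer cells in serum-free medium, with four compound doses (0.36-46 umol/L), sat 2 hr at RT then 16 hr at 37 C on a 48 hr fibroblast/mesothelial/ECM culture.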
NTMT1 inh – Primary qHTS for Inhibitors of N-terminal methyltransferase 1 (NTMT1): MTaseGlo Assay. N-terminal Xaa-Pro-Lys N-methyltransferase 1 (Homo sapiens), Q9BV86. NTMT1 MTase-Glo SAH luminescence, purified enzyme. Potency, µM (doses to about 114 µM), for inactives: at the highest dose activity change, negative = inhibition, hits mostly inhibitors. 59,000 tested, 2.5% active. AID 1645870, 2021;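 also: potency is read from the fitted curve at half-maximal effect; plate controls were DMSO vehicle for no effect and no enzyme for full effect; nearly all actives have a fitted effect of over 65% in size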
Target sequence (Q9BV86 whole entry, looked up): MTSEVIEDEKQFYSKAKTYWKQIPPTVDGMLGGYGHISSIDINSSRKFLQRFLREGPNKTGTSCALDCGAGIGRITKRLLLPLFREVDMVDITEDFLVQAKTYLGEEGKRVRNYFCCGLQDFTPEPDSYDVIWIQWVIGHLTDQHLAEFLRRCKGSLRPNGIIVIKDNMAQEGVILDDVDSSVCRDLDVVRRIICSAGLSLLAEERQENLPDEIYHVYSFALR
PMP22 txn – Cell-based coincidence reporter assay to measure PMP22 gene transcription in S16 Pmp22-F2sN cells - Primary screen. S16 Pmp22-F2sN Schwann cells, FLuc/NLuc coincidence luminescence, 24 h. Potency, µM (series often up to 57.5 µM), without a hit: top-dose activity change, negative = inhibition, actives largely listed as inhibitors. 43,000 tested, 2% active; active = clear falling dose curves in both reporters; inconclusive = both reporters move, but less clearly or upward; inactive = either reporter flat; the % is the NLuc reporter signal; also: potency is read from the fitted curve at half-maximal effect; % is scaled to controls: 0 for no effect and ±100 for the full control effect
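Reporter cells (S16 Pmp22-F2sN, 500–1,000 per well) exposed to compounds for 24 h, 37C, 5% CO2; lysis with FLuc read after 10 min, then Stop&Glo and NLuc read after 10 min.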
pS6 MEF inh – Acumen qHTS Assay for Inhibitors of the mTORC1 Signaling Pathway in MEF (Tsc2-/-, p53-/-) Cells: Sytravon | AID 493208, 2011 | Tsc2-/- p53-/- MEF, phospho-rpS6 immunofluorescence/PI, 24 h | 44,000 tested, 0.78% active | Potency, µM (doses to about 38.3 µM), inactives show at the highest dose activity change, negative = inhibition, usual class: inhibitors;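 also: potency is read from the fitted curve at half-maximal effect; plate controls were DMSO for no effect and rapamycin for full effect; nearly all actives have a fitted effect of over 50% in size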
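Read-out: phospho-S6 Alexa-488 intensity over PI intensity per well, scored as % active cells using thresholds from rapamycin (7.5 nM) and DMSO controls. Tsc2-/-, p53-/- MEFs exposed to compound for 24 h; PI cell count recorded as viability.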
GALC G270D up – A Novel Cell-Based Assay to Identify Small Molecules for B -Galactocerebrosidase. P54803. 145M-Twi-hGALC-G270D cells (Twitcher mouse brain line with human GALC G270D), HMU-beta-Gal fluorescence, 48 h. Potency, µM (top dose mostly 57.5 µM), most hits filed as activators. 45,000 tested, 0.1% active; also: potency is read from the fitted curve at half-maximal effect; 0% is about no effect; nearly all actives have a fitted effect of over 65% in size
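Mutant human GALC (G270D), stably expressed in a Twitcher mouse brain cell line lacking endogenous GALC, is measured in live-treated cells via 6-hexadecanoylamino-4-methylumbelliferyl-β-galactoside hydrolysis (0.1 mM final, pH 5.2) with fluorescent detection.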
S16 viability – Cell viability qHTS assay in S16 Pmp22-F2sN cells | 43,000 tested, 0.48% active | AID 1508642, 2021 | S16 Pmp22-F2sN Schwann cells (luciferase reporters placed in the Pmp22 gene) viability, CellTiter-Glo, 24 h | Potency, µM (doses to about 57.5 µM), inactives show top-dose activity change, negative = cytotoxicity, hits mostly cytotoxic; also: potency is read from the fitted curve at half-maximal effect; % is scaled to controls: 0 for no effect and ±100 for the full control effect; nearly all actives have a fitted effect of over 65% in size
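S16 Schwann cells carrying the Pmp22-F2sN reporter, seeded in 1536-well format, were exposed to library compounds for 24 h at 37C. Viability was read as CellTiter-Glo luminescence after 15 min at room temperature.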
DYRK1A KinaseGlo – Assay for Inhibitors of Dual-Specificity Tyrosine-(Y)-Phosphorylation Regulated Kinase 1A (Kinase-Glo assay); shares compounds with NTMT1 inh; recombinant DYRK1A, Kinase-Glo ATP depletion luminescence; Potency, µM (top dose mostly 76.9 µM), without a hit: at the highest dose activity change, negative = inhibition, hits mostly inhibitors; 100 tested, 80% active; AID 2705, 2010
Sfp qHTS opt – qHTS Assay for Inhibitos of Bacillus subtilis Sfp phosphopantetheinyl transferase (PPTase): Chemistry Optimization Followup. AID 540350, 2011. Potency, µM (doses to about 114 µM), without a hit: at the highest dose activity change, negative = inhibition, most hits filed as inhibitors. 230 tested, 78% active. shares compounds with NTMT1 inh. purified Sfp PPTase enzyme activity, qHTS
Bsub HM489 growth – qHTS for Inhibitos of Bacillus subtilis Sfp phosphopantetheinyl transferase (PPTase): Chemistry Optimization Followup in B. Subtilis HM489. 220 tested, 50% active. shares compounds with NTMT1 inh. B. subtilis HM489 (acpS-) growth, BacTiter-Glo, 5 h. Potency, µM (highest dose often 114 µM), without a hit: at the top dose activity change, negative = inhibition, actives largely listed as inhibitors. AID 540353, 2011
Sfp gel opt – Gel-Based Assay for Inhibitos of Bacillus subtilis Sfp phosphopantetheinyl transferase (PPTase): Chemistry Optimization Followup. shares compounds with NTMT1 inh. purified Sfp PPTase, gel-based product detection. Potency, µM (top dose mostly 250 µM), inactives show top-dose activity change, negative = inhibition, actives largely listed as inhibitors. 220 tested, 54% active. AID 540355, 2011
Sfp gel – qHTS Assay for Inhibitors of Bacillus subtilis Sfp phosphopantetheinyl transferase (PPTase): Gel Based Assay | shares compounds with NTMT1 inh | purified Sfp PPTase, gel-based product detection | Potency, µM (doses to about 250 µM), without a hit: at the top dose activity change, negative = inhibition, usual class: inhibitors | 45 tested, 90% active | AID 602362, 2012
Sfp SAR2 – qHTS Assay for Inhibitors of Bacillus subtilis Sfp phosphopantetheinyl transferase (PPTase): SAR Round 2. 230 tested, 87% active. Potency, µM (series often up to 57.1 µM), inactives show at the top dose activity change, negative = inhibition, actives largely listed as inhibitors. AID 602370, 2012. shares compounds with NTMT1 inh. purified Sfp enzyme, PPTase activity, qHTS
hGST A1-1 inh – qHTS Assay for Inhibitors of Bacillus subtilis Sfp phosphopantetheinyl transferase (PPTase): SAR in hGST A1-1. shares compounds with NTMT1 inh. hGST A1-1 enzyme activity counter-screen, qHTS. Potency, µM (doses to about 114 µM), without a hit: at the highest dose activity change, negative = inhibition, actives largely listed as inhibitors. 55 tested, under 10 active. AID 602391, 2012
HSD17B4 inh – Extended Characterization of HPGD Inhibitors: Counterscreen Against HSD17b4; Potency, µM (series often up to 57.1 µM), inactives show at the top dose activity change, negative = inhibition, most hits filed as inhibitors; shares compounds with NTMT1 inh; 230 tested, 10% active; purified HSD17B4, estradiol/NAD+, NADH fluorescence
ALDH1A1 inh – Extended Characterization of HPGD Inhibitors: Counterscreen Against ALDH1A1; shares compounds with NTMT1 inh; recombinant ALDH1A1, NADH fluorescence, propionaldehyde/NAD+; Potency, µM (series often up to 57.1 µM), for inactives: at the highest dose activity change, negative = inhibition, hits mostly inhibitors; 230 tested, 93% active
Target sequence (P00352 whole entry, looked up): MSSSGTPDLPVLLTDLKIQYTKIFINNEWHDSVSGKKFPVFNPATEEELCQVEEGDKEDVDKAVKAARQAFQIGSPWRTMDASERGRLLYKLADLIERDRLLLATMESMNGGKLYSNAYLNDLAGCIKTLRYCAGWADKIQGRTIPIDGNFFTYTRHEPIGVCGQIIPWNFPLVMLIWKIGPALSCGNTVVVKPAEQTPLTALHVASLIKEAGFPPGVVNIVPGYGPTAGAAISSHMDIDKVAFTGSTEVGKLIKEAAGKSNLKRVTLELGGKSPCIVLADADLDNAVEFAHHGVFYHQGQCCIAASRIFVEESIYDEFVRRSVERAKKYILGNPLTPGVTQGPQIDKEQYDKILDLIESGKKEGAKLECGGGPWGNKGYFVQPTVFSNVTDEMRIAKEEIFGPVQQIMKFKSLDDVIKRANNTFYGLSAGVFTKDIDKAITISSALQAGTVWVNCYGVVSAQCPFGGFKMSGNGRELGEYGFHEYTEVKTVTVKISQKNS
The depositor's hits bear a star; i = inactive; ? = inconclusive; · = no result given; [ ] = another dose, or the depositor's remark. Unless noted, calls follow the shape of the dose curve; as a rule, active = well fitted curve in the direction sought with a large enough effect; inconclusive = small, poorly fitted or top-dose-only effect, or another doubt; inactive = no such curve, though single readings can be large; an effect the other way counts as inactive or inconclusive.

SMILES | SKOV3 invasion | NTMT1 inh | PMP22 txn | pS6 MEF inh | GALC G270D up | S16 viability | Sfp qHTS opt | Bsub HM489 growth | Sfp gel opt | Sfp SAR2 | HSD17B4 inh | ALDH1A1 inh | others
S=C(Nc1cc(Cl)ccn1)N1CCN(c2ccc(Cl)cc2Cl)CC1 | · | ? | · | · | · | · | ? | 5.9µM* | -20% | 36µM* | -4% | 24µM*
Cc1ccnc(NC(=S)N2CCN(c3cccc(N(C)C)c3)CC2)c1 | · | -25% | · | · | · | · | 9.4µM* | 37µM* | 1.3µM* | 5.8µM* | ? | 1.7µM* | Sfp gel=8.5µM*;hGST A1-1 inh=?
Cn1cnc(CCNc2ncnc3ccc(-c4ccc5c(c4)OCO5)cc23)c1 | · | 12% | · | · | · | · | · | · | · | · | · | · | DYRK1A KinaseGlo=1.5µM*
CC(=O)c1c(C)oc2ccc(N(C(=O)c3ccncc3)S(=O)(=O)c3ccc(C)cc3C)cc12 | i | -3% | ? | -7% | i | -26% | · | · | · | · | · | ·
CN1CCN(c2cccc(CNc3nn4c(=O)c5ccccc5nc4s3)c2)CC1 | · | 7% | · | · | · | · | · | · | · | · | · | ·
CC(=O)OC[C@@]12[C@H](O)C[C@]3(C)C(=CCC4[C@@]5(C)CC[C@H](O[C@@H]6O[C@H](C(=O)O)[C@@H](O[C@@H]7O[C@H](CO)[C@@H](O)[C@H](O)[C@H]7O)[C@H](O)[C@H]6O[C@@H]6O[C@H](CO)[C@@H](O)[C@H](O)[C@H]6O)[C@](C)(CO)C5CC[C@]43C)[C@@H]1CC(C)(C)[C@@H](OC(C)=O)[C@@H]2O (stereo not given in full) | · | 7%[12.6 µM] | · | · | · | · | · | · | · | · | · | ·
S=C(Nc1cc(Cl)ccn1)N1CCN(c2cc(Cl)cc(Cl)c2)CC1 | · | · | · | · | · | · | 37µM* | 11µM* | -59% | 18µM* | 12% | 27µM*
COc1cc(O)c(C(CC(=O)N2CCC(C)CC2)c2ccc(C)cc2)c(OC)c1 (stereo not given) | · | -1% | · | · | · | · | · | · | · | · | · | ·
CCc1ccccc1NC(=O)CCCN1C(=O)COc2ccc(C)cc21 | i | -19% | -5% | -2% | i | -17% | · | · | · | · | · | ·
C=C(C(=O)OC)C1CCC2(C)C(O[C@@H]3O[C@H](CO)[C@@H](O)[C@H](O)[C@H]3O)CC(=O)C(C)C2C1O (stereo not given in full) | · | -4%[29.8 µM] | · | · | · | · | · | · | · | · | · | ·
Cc1ccnc(NC(=S)N2CCCc3ccc(C(F)(F)F)cc32)c1 | · | -6% | · | · | · | · | 3% | ? | 0% | ? | ? | 27µM* | Sfp gel=-2%;hGST A1-1 inh=?
Cc1cc(C)nc(NC(=S)N2CCN(c3nncs3)CC2)c1 | · | -25%[57.5 µM] | · | · | · | · | 13µM* | ? | 32µM* | 2.3µM* | 0% | 22µM*
Clc1cccc(-c2ccc(-c3nnc(CCCc4ccc5cccnc5n4)o3)cc2)c1 | · | -22% | · | · | · | · | · | · | · | · | · | ·
Cc1ccc(NS(=O)(=O)c2ccc3[nH]c(=O)[nH]c3c2)cc1C | · | 0% | · | · | · | · | · | · | · | · | · | ·
Cc1ccnc(NC(=S)N2CCN(c3cc(C(F)(F)F)cc(C(F)(F)F)c3)CC2)c1 | · | ? | · | · | · | · | 2.4µM* | 3.3µM* | 0.79µM* | 0.65µM* | 27µM* | 7.6µM* | Sfp gel=0.95µM*;hGST A1-1 inh=?
N=C1SC(=Cc2ccc(-c3ccc4c(c3)C(=O)NC4=O)o2)C(=O)N1c1ccc(Br)cc1 | -17% | ? | · | · | · | · | · | · | · | · | · | ·

High-throughput results from PubChem BioAssay.
